Calls of active or inactive are those of the source. Unless noted, how the calls were made is not given here.
Experiments:
[1] = anti-His antibody binders, primary screen, artefact control for SMM control protein annotation, biochemical, small-molecule microarray, 635 nm fluorescence (AID 1128); settings: anti-His Alexa647 antibody binding, higher = more signal;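 further: score merges feature fluorescence with signal-to-noise for each printed compound spot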
[2] = test system: Human papillomavirus type 1a E7 protein (residues 1-88); test: HPV1a E7 small-molecule binders, primary screen, biochemical, small-molecule microarray, residues 1-88, 635 nm (AID 1129); settings: small-molecule microarray binding, fluorescence 635 nm; higher = more signal
[3] = target: Focal adhesion kinase 1 (Homo sapiens) (UniProt Q05397); test: small-molecule microarray binders of FAK, primary screen, biochemical, 635/667 nm fluorescence, BSA, DTT (AID 1130); settings: PTK2 binding, 635 nm fluorescence, higher = more signal;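 further: composite of spot emission at 667 nm and signal to noise over triplicate slides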
Sequence of Focal adhesion kinase 1 (Homo sapiens) (Q05397 whole entry, looked up): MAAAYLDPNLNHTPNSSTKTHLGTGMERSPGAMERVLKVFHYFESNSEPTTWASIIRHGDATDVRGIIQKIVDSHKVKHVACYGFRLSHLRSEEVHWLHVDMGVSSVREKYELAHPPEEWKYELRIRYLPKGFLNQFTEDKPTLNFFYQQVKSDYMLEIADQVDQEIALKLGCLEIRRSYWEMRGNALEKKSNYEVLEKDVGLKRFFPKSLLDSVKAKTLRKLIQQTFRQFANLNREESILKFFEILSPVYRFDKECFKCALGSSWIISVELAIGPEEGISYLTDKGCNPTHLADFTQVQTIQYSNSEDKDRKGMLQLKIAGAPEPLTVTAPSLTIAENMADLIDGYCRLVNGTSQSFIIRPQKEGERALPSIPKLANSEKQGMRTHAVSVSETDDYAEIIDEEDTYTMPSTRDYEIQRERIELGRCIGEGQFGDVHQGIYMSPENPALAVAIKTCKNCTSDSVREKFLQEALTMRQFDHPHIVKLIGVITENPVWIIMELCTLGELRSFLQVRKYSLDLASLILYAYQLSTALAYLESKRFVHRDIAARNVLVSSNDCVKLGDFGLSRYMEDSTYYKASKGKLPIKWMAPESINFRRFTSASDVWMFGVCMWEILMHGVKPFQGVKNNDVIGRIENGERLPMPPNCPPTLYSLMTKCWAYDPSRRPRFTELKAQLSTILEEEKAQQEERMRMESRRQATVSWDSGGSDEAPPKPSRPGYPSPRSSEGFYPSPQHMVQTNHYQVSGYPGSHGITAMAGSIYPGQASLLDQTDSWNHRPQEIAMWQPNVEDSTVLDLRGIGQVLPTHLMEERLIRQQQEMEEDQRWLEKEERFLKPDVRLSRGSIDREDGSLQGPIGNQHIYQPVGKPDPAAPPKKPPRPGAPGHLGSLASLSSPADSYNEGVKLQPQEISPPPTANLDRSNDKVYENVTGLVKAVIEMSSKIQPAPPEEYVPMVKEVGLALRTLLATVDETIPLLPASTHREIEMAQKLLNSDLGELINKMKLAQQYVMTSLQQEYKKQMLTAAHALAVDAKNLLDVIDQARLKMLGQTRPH

[4] = test system: Fibrinogen (Alexa647-labelled); test: fibrinogen binders on compound microarrays, profiling panel, artefact control for SMM control-protein annotation, biochemical, small-molecule microarray, 635/667 nm fluorescence (AID 1131); settings: fibrinogen-A647 binding fluorescence, higher = more signal;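 further: z-score merges 667 nm fluorescence with per-spot signal-to-noise over triplicate slides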
[5] = target: Follistatin (Homo sapiens) (UniProt P19883); test: follistatin binders on small-molecule microarrays, primary screen, biochemical, small-molecule microarray, 635/667 nm fluorescence (AID 1132); settings: FST binding, 635 nm fluorescence, higher = more signal
Sequence of Follistatin (Homo sapiens) (P19883 whole entry, looked up): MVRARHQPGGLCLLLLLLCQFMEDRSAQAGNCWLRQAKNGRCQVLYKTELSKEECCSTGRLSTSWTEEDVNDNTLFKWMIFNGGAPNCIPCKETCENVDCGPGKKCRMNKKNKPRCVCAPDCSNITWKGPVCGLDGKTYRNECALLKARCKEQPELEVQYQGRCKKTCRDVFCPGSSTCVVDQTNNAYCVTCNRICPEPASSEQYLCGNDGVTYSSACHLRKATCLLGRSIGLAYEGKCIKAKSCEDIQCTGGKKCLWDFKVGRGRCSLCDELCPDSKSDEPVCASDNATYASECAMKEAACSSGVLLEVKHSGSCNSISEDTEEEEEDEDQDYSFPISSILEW

[6] = target: Fibroblast growth factor 2 (Homo sapiens) (UniProt P09038); test: FGF2 binders on small-molecule microarrays, primary screen, biochemical, small-molecule microarray, 635/667 nm fluorescence (AID 1133); settings: small-molecule microarray binding, FGF2, fluorescence 635/667; higher = more signal
Sequence of Fibroblast growth factor 2 (Homo sapiens) (P09038 whole entry, looked up): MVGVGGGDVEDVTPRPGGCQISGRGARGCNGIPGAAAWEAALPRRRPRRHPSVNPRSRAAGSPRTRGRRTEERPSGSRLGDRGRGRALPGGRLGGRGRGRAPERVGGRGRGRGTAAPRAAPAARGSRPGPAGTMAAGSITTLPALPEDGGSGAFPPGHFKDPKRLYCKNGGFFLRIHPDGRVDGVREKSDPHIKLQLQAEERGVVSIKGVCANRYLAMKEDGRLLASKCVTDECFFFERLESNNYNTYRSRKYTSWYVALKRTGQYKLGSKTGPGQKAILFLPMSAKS

[7] = mitochondrial membrane potential change in A549 cells, profiling panel, cell-based, JC-1 fluorescence, basal, 24 h, 100 nL (AID 1138); settings: higher = more signal;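 further: A549 lung adenocarcinoma cells under basal conditions with no added stimulus; test concentration not given here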
[8] = test system: Lefty1; test: Lefty1 binders on small-molecule microarrays, primary screen, biochemical, small-molecule microarray, 635/667 nm fluorescence (AID 1139); settings: small-molecule microarray binding, fluorescence 635/667; higher = more signal
[9] = test system: wheat germ agglutinin (Triticum aestivum), Alexa647-labelled; test: wheat germ agglutinin binders on compound microarrays, profiling panel, artefact control for SMM control-protein annotation, biochemical, small-molecule microarray, 635/667 nm fluorescence (AID 1140); settings: WGA-A647 binding, 635 nm fluorescence, higher = more signal;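 further: score merges 667 nm feature emission with signal to noise over triplicate slides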
[10] = target: Luciferin 4-monooxygenase (Photinus pyralis) (UniProt P08659); test: firefly luciferase enzyme inhibitors, primary screen, biochemical, luminescence, purified enzyme, 2006 set (AID 1141); settings: SteadyGlo luminescence, 30 min, higher = more signal, called active from +8 up or from −8 down;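 further: cell-free assay with purified firefly luciferase at 100 ng per well in PBS; test concentration not given here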
Sequence of Luciferin 4-monooxygenase (Photinus pyralis) (P08659 whole entry, looked up): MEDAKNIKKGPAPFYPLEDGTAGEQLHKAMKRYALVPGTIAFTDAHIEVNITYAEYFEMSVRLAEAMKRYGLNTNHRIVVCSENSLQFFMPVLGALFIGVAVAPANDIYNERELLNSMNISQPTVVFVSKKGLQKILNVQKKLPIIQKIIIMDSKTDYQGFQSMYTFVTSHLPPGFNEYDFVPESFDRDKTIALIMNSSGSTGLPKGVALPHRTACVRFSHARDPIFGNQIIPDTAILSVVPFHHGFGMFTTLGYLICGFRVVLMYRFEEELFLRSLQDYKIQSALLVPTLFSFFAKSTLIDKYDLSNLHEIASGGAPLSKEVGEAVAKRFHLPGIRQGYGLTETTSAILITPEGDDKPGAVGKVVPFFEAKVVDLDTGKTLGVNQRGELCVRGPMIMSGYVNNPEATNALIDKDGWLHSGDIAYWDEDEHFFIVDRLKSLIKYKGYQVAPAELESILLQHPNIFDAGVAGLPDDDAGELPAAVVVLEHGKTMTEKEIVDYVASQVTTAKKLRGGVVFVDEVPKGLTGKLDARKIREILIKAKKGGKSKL

[11] = test system: Wnt5a (protein binding on small-molecule microarray); test: Wnt5a binders on small-molecule microarray, primary screen, biophysical, 635/667 nm fluorescence (AID 1142); settings: 635 nm fluorescence, higher = more signal;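 further: fluorescence read at 667 nm with signal to noise per printed feature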
[12] = cell viability in Huh7 cells, primary screen, cytotoxicity control for HCV replication inhibitor project, CellTiter-Glo luminescence, basal, 48 h (AID 1143); settings: Huh7 HCV replicon, higher = more signal, called active from +8 up or from −8 down;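 further: Huh7 hepatoma cells carrying a hepatitis C replication reporter with no stimulus; test concentration not given here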
[13] = P. aeruginosa biofilm formation inhibitors, primary screen, PAO1 strain, BacTiter-Glo luminescence, LB-PBS (AID 1144); settings: 12 h, higher = more signal
[14] = CREB reporter modulators without forskolin, primary screen, cell-based, PC12, CRE-LacZ reporter, unstimulated (AID 1145); settings: no forskolin, luminescence, 4.5 h, higher = more signal, called active from +8 up or from −8 down
[15] = CREB reporter modulators under forskolin, primary screen, cell-based, PC12, CRE-LacZ reporter, forskolin-stimulated (AID 1146); settings: luminescence, 4.5 h, higher = more signal, called active from +8 up or from −8 down;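 further: PC12 cells with 6xCRE LacZ reporter stimulated by forskolin 10 µM; beta-galactosidase reporter signal reflecting CREB driven transcription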
[16] = target: Streptavidin (Streptomyces avidinii) (UniProt P22629); test: streptavidin binders on small-molecule microarray, primary screen, artefact control for SMM compound annotation, biophysical, 635/667 nm fluorescence (AID 1147); settings: streptavidin binding, higher = more signal;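 further: signal reflects streptavidin binding to arrayed compounds as a control protein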
Sequence of Streptavidin (Streptomyces avidinii) (P22629 whole entry, looked up): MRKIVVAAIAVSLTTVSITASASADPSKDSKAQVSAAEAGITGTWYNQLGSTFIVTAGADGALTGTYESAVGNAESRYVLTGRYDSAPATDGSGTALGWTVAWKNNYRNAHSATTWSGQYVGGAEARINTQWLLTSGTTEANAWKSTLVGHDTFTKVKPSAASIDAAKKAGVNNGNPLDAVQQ

[17] = small-molecule binders of probe aInhba, primary screen, biochemical, small-molecule microarray, 635/667 nm fluorescence (AID 1148); settings: higher = more signal;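 further: score merges 667nm spot fluorescence with signal-to-noise for antibody binding to printed compounds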
[18] = target: Torsin-1A (Homo sapiens) (UniProt O14656); test: torsin A binders from cell lysate, primary screen, small-molecule microarray, wild-type, 635/667 nm (AID 1149); settings: COS7 hTOR1A-WT lysate, 635 nm fluorescence, higher = more signal
Sequence of Torsin-1A (Homo sapiens) (O14656 whole entry, looked up): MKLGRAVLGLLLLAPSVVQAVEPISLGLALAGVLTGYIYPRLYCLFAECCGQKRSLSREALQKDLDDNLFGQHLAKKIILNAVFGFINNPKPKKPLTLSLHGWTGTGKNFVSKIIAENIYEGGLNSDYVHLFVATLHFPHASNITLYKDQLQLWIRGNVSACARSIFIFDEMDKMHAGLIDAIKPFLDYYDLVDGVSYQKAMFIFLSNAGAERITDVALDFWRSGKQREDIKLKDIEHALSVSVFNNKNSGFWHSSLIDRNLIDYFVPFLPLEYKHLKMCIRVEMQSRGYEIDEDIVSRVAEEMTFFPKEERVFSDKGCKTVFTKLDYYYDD

[19] = target: Torsin-1A (Homo sapiens) (UniProt O14656); test: small-molecule binders of mutant TOR1A in lysate, primary screen, cell lysate, small-molecule microarray, COS7 lysate, 635/667 nm fluorescence (AID 1150); settings: COS7 hTOR1A mutant lysate, 635 nm fluorescence, higher = more signal;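 further: score pools 667 nm emission and signal to noise measuring lysate protein binding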
[20] = test system: Sonic hedgehog protein (Shh); test: small-molecule binders of Shh protein, primary screen, biochemical, small-molecule microarray, 635/667 nm fluorescence (AID 1151); settings: small-molecule microarray binding, 635 nm fluorescence; higher = more signal;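 further: Shh protein binding to compounds spotted on small-molecule microarray slides; score combines spot fluorescence intensity with signal-to-noise across triplicate slides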

| SMILES | composite z-score [1] | composite z-score [2] | composite z-score [3] | composite z-score [4] | composite z-score [5] | composite z-score [6] | z-score [7] | composite z-score [8] | composite z-score [9] | z-score [10] | composite z-score [11] | z-score [12] | z-score [13] | z-score [14] | z-score [15] | composite z-score [16] | composite z-score [17] | composite z-score [18] | composite z-score [19] | composite z-score [20] |
| --- | --- | --- | --- | --- | --- | --- | --- | --- | --- | --- | --- | --- | --- | --- | --- | --- | --- | --- | --- | --- |
| CC(C)C[C@@H]1NC(=O)[C@@]23C(=O)N[C@@H](Cc4ccccc4)C2[C@H](C)[C@@]2(C)O[C@H]2C3/C=C/C/C=C\CNC(=O)[C@@H](CC(C)C)NC1=O (stereo not given in full) | 0.455 | 0.409 | -0.0559 | 0.928 | 0.797 | 0.963 | 0.102 | 0.84 | 0.393 | -1.23 (inactive) | 0.0669 | -0.91 (inactive) | 0.587 (inactive) | 2.66 (inactive) | 0.158 (inactive) | -0.463 | -0.128 | 0.295 | 0.068 | 1.39 |
| CN(C)C(=O)[C@]1(Cc2ccccc2CN=[N+]=[N-])N=C(c2ccc(OCCCO)cc2)O[C@@H]1c1ccccc1N=[N+]=[N-] | 0.266 | 1.23 | 0.977 | 1.02 | 1.18 | -0.0347 | 0.568 | -0.136 | 1.12 | -9.41 (active) | 0.397 | -3.07 (inactive) | -0.406 (inactive) | -0.79 (inactive) | -0.969 (inactive) | 1.34 | 0.177 | 0.0095 | 0.25 | -0.946 |
| C=C(CCCC)C(=O)CC[C@H](OC(=O)c1cccnc1)c1ccc(CO)o1 | 3.27 | 1.2 | -0.188 | 0.664 | 1.18 | 1.27 | -0.555 | 1.65 | 0.791 | -1.33 (inactive) | 0.239 | 0.0536 (inactive) | -0.159 (inactive) | -0.117 (inactive) | 0.484 (inactive) | 0.14 | 0.212 | 0.835 | 0.576 | 1.6 |
| O=c1cccc(-c2ccccc2C(F)(F)F)o1 | -0.602 | 0.389 | -0.0583 | -2.29 | -0.547 | -0.661 | -0.074 | -0.599 | -0.861 | 1.24 (inactive) | 0.297 | -0.121 (inactive) | 0.0176 (inactive) | -0.471 (inactive) | -0.12 (inactive) | -0.318 | 0.763 | 0.242 | 0.0563 | -0.999 |
| Cc1ccc(F)cc1S(=O)(=O)N[C@@H]1CCN(Cc2ccc3c(c2)OCO3)C1 | -0.146 | -0.844 | -0.226 | 0.125 | 0.491 | 0.279 | 1.32 | 0.236 | -0.0476 | -0.391 (inactive) | -0.212 | -1.51 (inactive) | -0.455 (inactive) | 1.22 (inactive) | -0.714 (inactive) | -0.194 | -0.128 | 0.241 | 0.0733 | -0.0547 |
| CCCCN1CC=CC23O[C@@H]4C=CCOC(=O)[C@@H]4[C@H]2C(=O)N(CCO)[C@@H]3C1=O (stereo not given in full) | -0.211 | -0.629 | -0.681 | -0.717 | -1.06 | -1.39 | 0.0309 | -1.45 | -1.29 | 0.0308 (inactive) | -0.477 | -0.238 (inactive) | 1.1 (inactive) | 0.0605 (inactive) | 0.113 (inactive) | -0.94 | 0.059 | 0.0805 | -0.243 | -0.858 |
| [N-]=[N+]=NCc1ccccc1C[C@@]1(C(=O)O)N=C(c2ccc(OCCCO)cc2)O[C@@H]1c1ccccc1CN=[N+]=[N-] | 0.705 | 1.17 | -0.0333 | 0.989 | 1.02 | 0.679 | -0.253 | 0.594 | 0.51 | -0.593 (inactive) | 0.561 | -1.96 (inactive) | -0.595 (inactive) | -0.996 (inactive) | -1.4 (inactive) | 0.465 | 0.353 | 1.28 | 0.171 | 0.447 |
| C[N+](C)(C)CCCCCCNC(=O)[C@@H]1C[C@@H]2C(=O)N[C@@H](Cc3ccccc3)C(=O)N2[C@@H]1c1ccc(O)cc1 | 2.13 | 1.21 | -0.371 | 0.533 | 1.43 | 1.65 | -0.247 | 1.63 | 0.702 | 0.344 (inactive) | 0.42 | -0.267 (inactive) | -0.409 (inactive) | -0.805 (inactive) | -0.327 (inactive) | -0.0442 | -0.0039 | 1.26 | 0.984 | 2.07 |
| COC(=O)c1c(CC[C@@H](CO)NC(=O)N[C@@H](Cc2ccccc2)Cn2cc(-c3cncn3C)nn2)oc(C(C)=O)c1C(=O)OC | 0.579 | 0.873 | -0.179 | 0.107 | 1.01 | -0.0088 | -0.691 | 0.847 | 0.391 | 0.879 (inactive) | -0.245 | -3.29 (inactive) | -0.662 (inactive) | -0.491 (inactive) | -0.566 (inactive) | -0.0808 | 0.0872 | 0.443 | 1.26 | 1.75 |
| NC(=O)[C@@]1(CCS(=O)(=O)c2ccccc2)COC(c2ccc(OCCCO)cc2)=N1 | 0.329 | -0.201 | -0.0683 | 0.294 | 0.112 | -0.0653 | -0.492 | -0.643 | 1.05 | -0.188 (inactive) | 0.375 | -1.5 (inactive) | 1.59 (inactive) | 0.148 (inactive) | -1.35 (inactive) | 0.447 | -0.0044 | -0.0756 | 0.324 | -0.463 |
